The nature of assay [1]: qHTS assay for small molecule agonists of the p53 signaling pathway (AID 651631; calls by dose curve; further: nearly all actives have a fitted effect of over 15% in size; further: potency means the concentration at half of the fitted maximal effect). The method, boiled down: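 p53RE-bla HCT-116 cells; compounds 16 h, 37 °C; LiveBLAzer B/G FRET substrate 2 h RT; fluorescence intensity read-out, qHTS format.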
A short description of assay [2]: qHTS assay for small molecule disruptors of the mitochondrial membrane potential (AID 720635). Further: potency means the concentration at half of the fitted maximal effect. The essentials: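 HepG2 cells (2,000/well) attached overnight at 37C, then took compound for 1 hr at 37C, 5% CO2. Mito-MPS dye was added for 30 min; fluorescence was read at 490/535 nm (monomers) and 540/590 nm (aggregates).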
For orientation: In qHTS, concentration-response curves come from the screen itself.

A short description of assay [3]: qHTS assay to test for compound auto fluorescence at 590 nm (red) in HepG2 cells (AID 720674). The essentials: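 Rose Bengal sodium served as the red fluorophore standard. HepG2 monolayers (overnight attachment, MEM with 10% FBS) were exposed to test compounds for 1 hr at 37 C and read at Ex 540/Em 590 nm.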
Assay [4] in a line: qHTS assay to test for compound auto fluorescence at 460 nm (blue) in HEK293 cells (AID 720678). The method, boiled down:
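Measured: blue fluorescence (Ex 405/Em 460 nm) of compound-treated HEK293 cells, incubated overnight at 37C with 5% CO2 and scaled to triamterene equivalents.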

Assay [5] is described as follows: qHTS assay to test for compound auto fluorescence at 535 nm (green) in HEK293 cells (AID 720680).
Assay [6] is described as follows: qHTS assay to test for compound auto fluorescence at 590 nm (red) in HEK293 cell free culture (AID 720683). The essentials: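 Tox21 10K library compounds were pinned into cell-free DMEM with 10% FBS and fluorescence was read at excitation 540 nm. Activity is expressed as Rose Bengal sodium equivalency.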
Assay [7] addresses Glucocorticoid receptor (Homo sapiens) (UniProt P04150). Nature of the assay: qHTS assay to identify small molecule agonists of the glucocorticoid receptor (GR) signaling pathway (AID 720691; active means well fitted activation curve with a large enough effect in the signal ratio in the repeat runs, not every such curve was filed as active; inconclusive means weak or mixed curves, or effect the other way; inactive means no such curve, though single readings can be large or run the other way; the % refers to the signal ratio). The essentials: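 GR-bla HeLa cells carrying a GRE-driven beta-lactamase reporter, exposed to compounds for 18 h at 37 C. Reporter activation read as fluorescence after 2 h with LiveBLAzer B/G FRET substrate at room temperature.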

The nature of assay [8]: qHTS assay to identify small molecule antagonists of the glucocorticoid receptor (GR) signaling pathway - cell viability counter screen (AID 720693). Further: nearly all actives have a fitted effect of over 55% in size.
Assay [9] is described as follows: qHTS assay for identifying genotoxic compounds that show differential cytotoxicity against isogenic chicken DT40 cell lines with known DNA damage response pathways - wild type cell line (AID 743012). Further: nearly all actives have a fitted effect of over 60% in size. Further: potency means the concentration at half of the fitted maximal effect. The method, boiled down:
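Wild-type DT40 cells (300/well) exposed to compounds for 40 hours at 37 C/5% CO2. Viability read by CellTiter-Glo luminescence after 30 min at room temperature.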

Assay [10] in a line: qHTS assay for identifying genotoxic compounds that show differential cytotoxicity against isogenic chicken DT40 cell lines with known DNA damage response pathways - Rev3 mutant cell line (AID 743014). Further: nearly all actives have a fitted effect of over 55% in size. Further: potency means the concentration at half of the fitted maximal effect.
A short description of assay [11]: qHTS assay for identifying genotoxic compounds that show differential cytotoxicity against isogenic chicken DT40 cell lines with known DNA damage response pathways - Rad54/Ku70 mutant cell line (AID 743015). Further: nearly all actives have a fitted effect of over 60% in size. Further: potency means the concentration at half of the fitted maximal effect.
Assay [12] can be described thus: qHTS assay to identify small molecule antagonists of the thyroid receptor (TR) signaling pathway - cell viability counter screen (AID 743064). Further: nearly all actives have a fitted effect of over 50% in size. Further: potency means the concentration at half of the fitted maximal effect. The essentials:
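GH3.TRE-Luc cells, 4 h pre-plating; cpd + T3 1 nM final; 37 °C 23.5 h; CellTiter-Fluor 30 min; fluorescence read.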

Assay [13] in a line: qHTS assay to identify small molecule antagonists of the thyroid receptor (TR) signaling pathway (AID 743065). Further: nearly all actives have a fitted effect of over 55% in size. Further: potency means the concentration at half of the fitted maximal effect. The method, boiled down:
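GH3.TRE-Luc rat pituitary cells carrying two TR response elements driving luciferase were plated for 4 h, given compound plus 1 nM T3 (final), and incubated 23.5 h at 37 C. ONE-Glo luminescence measured reporter inhibition; CellTiter-Fluor fluorescence tracked cytotoxicity.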

Assay [14] deals with thyroid hormone receptor (rat, GH3 cells). In words: qHTS assay to identify small molecule agonists of the thyroid receptor (TR) signaling pathway (AID 743066; calls by dose curve).
Assay [15] has as its target Estrogen receptor (Homo sapiens) (UniProt P03372). In words: qHTS assay to identify small molecule agonists of the estrogen receptor alpha (ER-alpha) signaling pathway (AID 743075; calls by dose curve;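 further: HEK293 GripTite cells with ER-alpha and UAS-driven beta-lactamase reporter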; further: potency means the concentration at half of the fitted maximal effect).
Assay [16] can be described thus: qHTS assay to identify small molecule antagonists of the estrogen receptor alpha (ER-alpha) signaling pathway using the BG1 cell line (AID 743080; calls by dose curve;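 further: BG1 cells stimulated with 17beta-estradiol alongside compound; series mostly up to about 70 µM; nearly all actives have a fitted effect of over 25% in size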). The method, boiled down:
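Quantitative HTS on the Tox21 10K library: BG1 cells with endogenous ER-alpha and ERE-luciferase reporter, 17beta-estradiol stimulation, 21.5 h compound exposure, luminescence endpoint with parallel fluorescence cytotoxicity counter-read.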

The nature of assay [17]: qHTS assay to identify small molecule that activate the aryl hydrocarbon receptor (AhR) signaling pathway - cell viability counter screen (AID 743086). Further: nearly all actives have a fitted effect of over 45% in size. Further: potency means the concentration at half of the fitted maximal effect. The essentials: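 HepG2-AhR-luc (HG2L7.5c1) cells, 4000/well, were preincubated 5 h at 37C, exposed to compound in qHTS format for 24 hr at 37C, then given CellTiter-Fluor for 30 min; viability was read as fluorescence in the reporter wells.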

In assay [18] the target is Peroxisome proliferator-activated receptor gamma (Homo sapiens) (UniProt P37231). In words: qHTS assay to identify small molecule agonists of the peroxisome proliferator-activated receptor gamma (PPARg) signaling pathway (AID 743094; active means well fitted activation curve with a large enough effect in the signal ratio in the repeat runs, not every such curve was filed as active; inconclusive means weak or mixed curves, or effect the other way; inactive means no such curve, though single readings can be large or run the other way; the % refers to the signal ratio). The method, boiled down: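 GeneBLAzer PPARg UAS-bla HEK293H cells were plated, rested 5 h, then exposed to compounds for 17 h at 37C. Beta-lactamase activity was read by LiveBLAzer B/G FRET substrate fluorescence after 1 h at room temperature.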
Peroxisome proliferator-activated receptor gamma (Homo sapiens), sequence (P37231 whole entry, looked up): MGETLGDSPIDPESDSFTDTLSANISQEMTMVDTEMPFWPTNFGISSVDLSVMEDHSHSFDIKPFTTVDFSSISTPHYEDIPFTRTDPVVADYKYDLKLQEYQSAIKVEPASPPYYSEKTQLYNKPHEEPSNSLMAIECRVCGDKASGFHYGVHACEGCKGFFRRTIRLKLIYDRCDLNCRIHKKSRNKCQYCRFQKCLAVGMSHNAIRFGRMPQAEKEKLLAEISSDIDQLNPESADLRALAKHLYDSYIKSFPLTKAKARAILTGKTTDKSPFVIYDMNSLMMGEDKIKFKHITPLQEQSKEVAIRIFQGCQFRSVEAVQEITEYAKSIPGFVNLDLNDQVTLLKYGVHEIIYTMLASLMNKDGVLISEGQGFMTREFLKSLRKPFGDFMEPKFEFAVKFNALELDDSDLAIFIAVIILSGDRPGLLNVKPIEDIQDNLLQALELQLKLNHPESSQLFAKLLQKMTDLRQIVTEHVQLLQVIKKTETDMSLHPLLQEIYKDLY

For assay [19], the target named is Nuclear receptor subfamily 1 group I member 2 (Homo sapiens) (UniProt O75469). In words: Human pregnane X receptor (PXR) activation by small molecules, qHTS assay (AID 1346985). Further: nearly all actives have a fitted effect of over 40% in size. The method, boiled down: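 DPX-2 cells (HepG2 co-transfected with a PXR response element and a CYP3A4-promoter luciferase construct) were seeded at 2,000 per well, rested 5 hr at 37C, then exposed to DMSO-dissolved compounds for 24 hr. Activation was read as luciferase luminescence.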

The nature of assay [20]: qHTS assay for small molecules that induce genotoxicity in human embryonic kidney cells expressing luciferase-tagged ATAD5 - cell viability (AID 651634; calls by dose curve; further: nearly all actives have a fitted effect of over 25% in size; further: potency means the concentration at half of the fitted maximal effect). The method, boiled down:
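HEK293T cells carrying luciferase-tagged ATAD5, 2,000 cells/well, exposed to compound for 15.5 hr at 37C. Viability read as live-cell protease activity by CellTiter-Fluor fluorescence after 30 min at 37C.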

Where “and” joins values, the source holds several entries; their conditions need not be identical. Identical values can stand only once. Calls of active or inactive are those of the source. Unless noted, the call rests on the fitted dose curve; in most records, active means well fitted curve in the direction sought with a large enough effect in the repeat runs; inconclusive means weak or mixed curves; inactive means no such curve, though single readings can be large; an effect the other way counts as inactive or inconclusive.

Glucocorticoid receptor (Homo sapiens), sequence (P04150 whole entry, looked up): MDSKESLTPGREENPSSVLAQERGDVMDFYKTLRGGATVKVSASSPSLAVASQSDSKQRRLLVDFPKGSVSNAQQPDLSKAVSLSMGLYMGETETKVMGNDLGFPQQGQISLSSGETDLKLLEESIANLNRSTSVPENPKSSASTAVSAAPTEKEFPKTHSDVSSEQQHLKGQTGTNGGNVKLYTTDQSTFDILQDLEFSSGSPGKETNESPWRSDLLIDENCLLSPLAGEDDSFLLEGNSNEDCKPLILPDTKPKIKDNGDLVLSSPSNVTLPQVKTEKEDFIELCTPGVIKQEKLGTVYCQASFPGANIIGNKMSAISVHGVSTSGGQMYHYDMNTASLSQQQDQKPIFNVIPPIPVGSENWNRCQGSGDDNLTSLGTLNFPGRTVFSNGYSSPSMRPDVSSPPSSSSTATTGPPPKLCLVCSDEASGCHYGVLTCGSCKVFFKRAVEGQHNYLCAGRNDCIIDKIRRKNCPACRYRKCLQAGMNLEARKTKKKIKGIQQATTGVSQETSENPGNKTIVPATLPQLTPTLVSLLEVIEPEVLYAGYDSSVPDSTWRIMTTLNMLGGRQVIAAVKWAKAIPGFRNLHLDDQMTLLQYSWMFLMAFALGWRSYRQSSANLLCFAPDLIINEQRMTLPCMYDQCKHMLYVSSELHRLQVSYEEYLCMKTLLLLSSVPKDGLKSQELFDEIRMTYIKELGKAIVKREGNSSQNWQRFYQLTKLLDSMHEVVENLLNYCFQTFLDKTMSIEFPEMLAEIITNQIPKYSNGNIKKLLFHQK
Estrogen receptor (Homo sapiens), sequence (P03372 whole entry, looked up): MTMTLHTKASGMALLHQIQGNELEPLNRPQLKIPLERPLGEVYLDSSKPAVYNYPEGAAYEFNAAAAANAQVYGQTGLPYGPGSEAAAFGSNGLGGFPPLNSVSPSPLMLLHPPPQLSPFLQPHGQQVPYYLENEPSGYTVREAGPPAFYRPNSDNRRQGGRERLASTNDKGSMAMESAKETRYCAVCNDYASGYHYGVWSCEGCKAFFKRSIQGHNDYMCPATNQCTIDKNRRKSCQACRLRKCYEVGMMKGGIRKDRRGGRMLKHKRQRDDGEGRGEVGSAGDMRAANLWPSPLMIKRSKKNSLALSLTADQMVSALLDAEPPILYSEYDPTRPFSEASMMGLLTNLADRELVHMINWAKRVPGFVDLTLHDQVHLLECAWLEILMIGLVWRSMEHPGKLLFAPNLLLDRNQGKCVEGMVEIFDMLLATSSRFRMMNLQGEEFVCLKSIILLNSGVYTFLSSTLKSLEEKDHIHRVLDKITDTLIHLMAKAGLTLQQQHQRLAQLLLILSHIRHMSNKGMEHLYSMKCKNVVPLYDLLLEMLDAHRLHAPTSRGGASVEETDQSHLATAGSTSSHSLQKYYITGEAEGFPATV

Turning to `COc1ccc2c3c1O[C@H]1[C@@H](O)C=C[C@H]4[C@@H](C2)NCC[C@@]341`, the Potency result in [1], in assay [2], in assay [4], in assay [5], in assay [7] and in [8] was “inactive” in each case. Further, the Potency result in [9], in assay [10], in assay [11], in [12], in [13] and in [14] was “inactive” in each case. Moreover, the Potency entry in assay [15], in [16], in assay [17], in assay [18] and in [19] was “inactive” in each case. Besides, the result in [3] and in assay [6] was inactive.
On to `C[C@@H](Cc1ccccc1)N(C)C`, for which the Potency result in [1], in assay [2], in [5], in assay [9], in assay [10] and in [11] was “inactive” throughout. The Potency entry in [12], in [13], in assay [14], in [17], in [18] and in [19] was “inactive” in each case. Also, the molecule was called inactive in assay [3] and in assay [6].
Regarding `Oc1cc[c]([Hg][Cl])cc1`, the Potency is 23.7 µM (active) in assay [1]; 11.9 µM (active) and 13.3 µM (active) in assay [20]; 11.9 µM (active) in [2]; 422 nM (active) and 596 nM (active) in assay [9]; 750 nM (active) and 841 nM (active) in assay [10]; 0.473 µM (active) in assay [11]. Besides, the Potency in [12] is 596 nM (active) and 841 nM (active); in [13], 422 nM (active) and 531 nM (active); in assay [15] it was 21.3 µM [inconclusive] (active); in [17], 13.3 µM (active). Besides, the result in assay [3] and in assay [6] was inactive. In addition, the Potency result in assay [4] and in assay [5] was “inactive” each time.
As to `C[C@]12CCC(=O)C=C1C=C[C@@H]1[C@@H]2CC[C@@]2(C)[C@H]1CC[C@@]2(O)CCC(=O)O`, the Potency entry in [20], in assay [2], in assay [4], in assay [5], in assay [7] and in assay [8] was “inactive” throughout. In addition, the Potency entry in assay [12], in assay [13], in assay [14], in [17], in [18] and in [19] was “inactive” each time. Further, the molecule was classed as inactive in assay [3] and in [6].
`N#CC1(N2CCCCC2)CCCCC1`: the Potency result in assay [20], in assay [2], in assay [5], in [7], in assay [9] and in [10] was “inactive” in each case. The Potency result in assay [11], in assay [12], in [13], in [14], in assay [15] and in assay [16] was “inactive” throughout. For the same molecule, the Potency result in assay [17], in [18] and in [19] was “inactive” throughout. Besides, the molecule was classed as inactive in assay [3].
As to `O=C(CS(=O)C(c1ccccc1)c1ccccc1)NO` (stereo not given), the Potency entry in [20], in [2], in [5], in assay [7], in assay [9] and in [10] was “inactive” each time. Also, the Potency entry in [11], in assay [12], in [13], in assay [14], in assay [15] and in assay [16] was “inactive” in each case. Further, the Potency entry in assay [18] and in [19] was “inactive” throughout. Further, in [3], the molecule was called inactive.
On to `C[C@]12CC[C@H]3[C@@H](CCC4=C(O)C(=O)CC[C@@H]43)[C@@H]1CC[C@@H]2OC(=O)CCC1CCCC1`, for which the Potency result in assay [1], in assay [20], in [2], in assay [5], in assay [7] and in assay [9] was “inactive” in each case. In addition, the Potency result in [10], in [11], in assay [12], in [13], in assay [14] and in assay [16] was “inactive” throughout. For the same molecule, the Potency entry in assay [17], in assay [18] and in assay [19] was “inactive” in each case. Further, the result in assay [3] was inactive. Also, the Potency in assay [15] was 0.952 µM [inconclusive] (active).
Take `CC(C)CCC(=O)O[C@H]1CC[C@H]2[C@@H]3CCC4=CC(=O)CC[C@]4(C)[C@H]3CC[C@]12C`: the Potency result in [20], in assay [4], in assay [5], in assay [7], in assay [10] and in assay [11] was “inactive” in each case. Moreover, the Potency entry in assay [14], in [16], in assay [17], in assay [18] and in [19] was “inactive” throughout. Besides, in assay [3], the call was inactive. For the same molecule, the Potency in [9] is 7.5 µM (active); in assay [12] it was 33.5 µM (active); in [13], 29.8 µM (active); in [15], 4.77 µM [inconclusive] (active).
